“And” between values parts separate entries of the source, which are not always exact repeats. Equal values may be shown once. Inconclusive results are not listed. The source made the active and inactive calls. The call rests on the fitted dose curve; in most records, active means well fitted inhibition curve with a large enough effect; inconclusive means small, poorly fitted or top-dose-only effect; inactive means no such curve, though single readings can be large or run the other way.
Molecular target: Cruzipain (Trypanosoma cruzi) (UniProt P25779)
Experiment: Confirmation qHTS Assay for Inhibitors of Cruzain; further: nearly all actives have a fitted effect of over 40% in size;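 on activity change, negative = inhibition: plate controls were uninhibited enzyme control for no effect and buffer wells lacking enzyme for full effect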
Details: purified cruzain, Z-FR-AMC fluorescence, 0.01% Triton
Summary of the method: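 Purified cruzain, 1.5 nM, pre-incubated 15 min at room temperature with compound in 100 mM sodium acetate pH 5.5, 5 mM DTT, 0.01% Triton X-100. Then 2 uM Z-FR-AMC added; AMC fluorescence (ex 360/em 450 nm) increase over 60 s gave reaction progress.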
Potency means the concentration at half of the fitted maximal effect.

Sequence of Cruzipain (Trypanosoma cruzi) (P25779 123-467 limits assumed): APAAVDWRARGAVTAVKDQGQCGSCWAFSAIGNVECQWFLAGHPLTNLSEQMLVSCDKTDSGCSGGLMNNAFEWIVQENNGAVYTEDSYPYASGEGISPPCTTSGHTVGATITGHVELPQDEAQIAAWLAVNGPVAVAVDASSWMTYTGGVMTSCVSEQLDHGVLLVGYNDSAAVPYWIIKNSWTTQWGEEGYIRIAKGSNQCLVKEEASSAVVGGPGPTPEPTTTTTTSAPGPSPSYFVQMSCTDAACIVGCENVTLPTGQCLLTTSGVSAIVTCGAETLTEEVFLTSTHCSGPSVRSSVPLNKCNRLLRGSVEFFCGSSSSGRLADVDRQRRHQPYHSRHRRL

SMILES | activity change, negative = inhibition | Potency
Cc1ccc2[nH]c(=O)c(CN(Cc3ccco3)Cc3nnnn3Cc3ccco3)cc2c1 | -6.56% (inactive) | –
CC(C)(C)CNc1nc(C#N)nc(Nc2ccccc2)n1 | – | 2 µM (active)
CC(C)CCNC(=O)Cn1c(SCc2cccc(F)c2)nc2ccncc21 | – | 14.1 µM (active)
Cc1ccc(NC(=O)c2ccc(-n3nncc3-c3ccccc3)cc2)cc1 | 2.57% (inactive) | –
N#Cc1nc(Nc2cc(F)cc(Cl)c2)nc(NC2CCCC2)n1 | – | 0.141 µM (active)
Clc1ccccc1-c1nn2c(-c3cc(-c4ccccc4)n[nH]3)nnc2s1 | -2.56% (inactive) | –
COc1ccc(/C=C/C(=O)Nc2ccc(-n3nncc3-c3ccc(Br)cc3)cc2)cc1OC | – | 12.6 µM (active)
NC(N)=NCCC[C@H](NC(=O)CNC(=O)c1ccccc1)C(=O)Nc1cc(C(F)(F)F)ccc1Cl | -8.36% (inactive) | –
CC(C)(C)OC(=O)NCC(=O)NNC(=O)C(C(=O)OCc1ccccc1)c1ccccc1 (stereo not drawn) | -3.79% (inactive) | –
O=C(NCCCO)c1ccc2nc(-c3ccco3)c(-c3ccco3)nc2c1 | – | 12.6 µM (active)
O=C(CNC(=O)c1ccccc1)OCC(=O)c1ccccc1 | – | 15.8 µM (active)
COc1ccc(NC(=O)C(OC(=O)CNC(=O)c2ccccc2)c2ccccc2)c(C)c1 (stereo not drawn) | – | 8.91 µM (active)
O=C(NNC(=O)c1nc2ccccc2[nH]1)OCc1ccccc1 | -7.65% (inactive) | –
O=C(COC(=O)CNC(=O)c1ccccc1Cl)Nc1ccccc1Cl | – | 3.55 µM (active)
N#Cc1nc(Nc2cc(F)cc(F)c2)nc(NC2CCCC2)n1 | – | 0.0631 µM (active)
Cc1ccc(O/C=C2/Nn3c(nnc3-c3cc(-c4ccccc4)n[nH]3)S2)cc1 | -1.56% (inactive) | –
COc1nc(C#N)nc(N(C)C)n1 | – | 6.31 µM (active) and 7.94 µM (active)
C(/Oc1ccccc1)=C1\Nn2c(nnc2-c2cc(-c3ccccc3)n[nH]2)S1 | -9.74% (inactive) and -7.34% (inactive) | –
CCN1CCN(CCCNC(=O)c2cc3c(s2)-c2ccccc2OC3)CC1 | – | 15.8 µM (active)

SMILES | activity change, negative = inhibition | Potency
N#CN1CCC(NS(=O)(=O)c2cccc(C(F)(F)F)c2)CC1 | 0.31% (inactive) | –
CCc1ccc2[nH]c(=O)c(CN(Cc3cccnc3)Cc3nnnn3Cc3ccccc3)cc2c1 | -20.9% (inactive) | –
O=C(COC(=O)CNC(=O)C1CCCCC1)Nc1cc(C(F)(F)F)ccc1Cl | – | 2.82 µM (active)
CCN(c1ccccc1)c1nc(C#N)nc(N(CC)c2ccccc2)n1 | – | 5.01 µM (active)
COc1ccc(C(=O)NCC(=O)OCC(=O)c2ccc3ccccc3c2)cc1 | – | 15.8 µM (active)
C=CCNC(=O)c1ccc2nc(-c3ccco3)c(-c3ccco3)nc2c1 | – | 15.8 µM (active)
CC(C)N(CCC(=O)c1ccc2ccccc2c1)Cc1ccccc1 | – | 31.6 µM (active)
COc1cccc(C(=O)NC2CCN(C#N)CC2)c1 | -6.95% (inactive) | –
COc1ccc(C(=O)C(C)OC(=O)CNC(=O)C2CCCCC2)cc1 (stereo not drawn) | – | 1.41 µM (active)
Cn1nc(-c2ccc(Cl)cc2)nc2c(=O)n(C)c(=O)nc1-2 | – | 0.891 µM (active)
Cn1c(=O)c2c(-c3ccccc3)n(-n3cnnc3)cc2n(C)c1=O | – | 22.4 µM (active)
CC(C)C[C@H](N)c1nnc(S(=O)(=O)Cc2cccc(F)c2)o1 | – | 15.8 µM (active)
N#Cc1nc(NCCO)nc(Nc2ccccc2)n1 | – | 1.58 µM (active)
CC(C)C[C@H](NC(=O)[C@@H]1O[C@H]1C(=O)O)C(=O)NCCCCN=C(N)N | – | 0.112 µM (active)
COC(=O)CCC(C)C1CCC2C3CC[C@H]4CC(O)CC[C@@]4(C)C3CC(O)[C@]12C (stereo partly drawn) | -8.27% (inactive) | –
CCn1cnc2c(Nc3cc(F)cc(F)c3)nc(C#N)nc21 | – | 0.01 µM (active)
Cc1ccc2[nH]c(=O)c(CN(CCO)Cc3nnnn3Cc3ccco3)cc2c1 | -3.64% (inactive) | –
COc1ccc(Nc2nc(C#N)nc(NC3CCCC3)n2)cc1 | – | 0.447 µM (active)
COc1ccccc1-c1nn2c(-c3cc(C)[nH]n3)nnc2s1 | -12.2% (inactive) | –
